# Data reported in PubChem BioAssay (NCATS).
# Records with an inconclusive call do not appear. Entries that show only a call come without a potency. The source made the active and inactive calls. Calls follow the shape of the dose curve; as a rule, active = well fitted inhibition curve with a large enough effect; inconclusive = small, poorly fitted or top-dose-only effect; inactive = no such curve, though single readings can be large or run the other way.
# Assay: qHTS assay for measurement of the activity of small molecule inhibitors on Zika virus induced Caspase-3 activity in human iPSC derived neural progenitor cells (hNPCs) (AID 1224857); also: nearly all actives have a fitted effect of over 65% in size
# Settings: hNPCs ZIKV-induced caspase-3/7, Caspase-Glo luminescence, 6 h; series mostly up to 45.7 µM
# From the text: National Center for Advancing Translational Sciences [NCATS]
# Johns Hopkins University School of Medicine
# Increase in the Caspase-3 activity indicates an activation of apoptosis cell death pathway caused by Zika virus infection in certain types of neuronal cells including human neural progenitor cells (hNPCs), astrocytes, and astrocytoma cell line (SNB-19). This cell-based caspase-3 activity assay measures the increased caspase-3 activity in the human iPSC derived neural progenitor cells (hNPCs) after a 6-hour Zika virus infection with a luminescence readout. A decrease in the luminescence signal in this assay by small molecule treatment indicates an inhibitory effect of that small molecule on the Zika virus induced caspase-3 activity that may correlate with its effect on reduction of Zika virus caused cell death.
# The medium for hNPCs consists of DMEM/F12, N2 supplement (ThermoFisher, Cat.# 17502048), NEAA (ThermoFisher, Cat. # 11140050), 2 ug/ml heparin, 2 uM cyclopamine, and B27 (ThermoFisher, Cat. # 17504044). A Caspase-Glo 3/7 assay kit (catalog number G8092; Promega, Madison, WI) was used to detect caspase-3 activity induced by Zika virus infection in human cells. The reagent mixture was reconstituted as described in the protocol from the manufacturer. Polystyrene tissue culture treated and PDL coated white plates were obtained from Greiner Bio-One (Monroe, NC). Cells were seeded in 384- or 1536-well assay plates and cultured at 37 C with 5% CO2 for 16 to 20 hours. The typical cell seeding density in the 1536-well plate assay is 350 cells/well in 3 ul medium for hNPCs in tissue culture treated plates. Compounds were added to cells and incubated for one hour before addition of ZIKV solution to cells (2 FFU/cell). After incubation at 37 C with 5% CO2 for 6 hours, the reagent mixture of Caspase-Glo 3/7 assay kit was added to each well, followed by incubation at room temperature for 30 minutes. The luminescence intensity of the assay plates was measured using a ViewLux plate reader (PerkinElmer). Data were normalized by using the cell-containing wells without ZIKV as a negative control (0% induction of caspase 3/7 activity) and wells containing ZIKV infected cells (Caspase-3 activity induced) as a positive control (100% induction of caspase 3 activity). The percentage inhibitions of the increased Caspase-3 activity by small molecule inhibitors were then calculated.
row,SMILES,Potency
1,CC(C)(C)NCC(O)COc1nsnc1N1CCOCC1 (stereo not given),inactive
2,Fc1ccc(C(OCCCc2cnc[nH]2)c2ccc(F)cc2)cc1,inactive
3,CSc1ccccc1N1CCN(CCCCCC(=O)NC2CCCc3ccccc32)CC1 (stereo not given),inactive
4,CO[C@H]1O[C@@H]2O[C@]3(C)CC[C@@H]4[C@@H](C)CC[C@H]([C@H]1C)[C@]24OO3,inactive
5,O=C(Nc1cccc(C(=O)Nc2ccc(S(=O)(=O)O)c3cc(S(=O)(=O)O)cc(S(=O)(=O)O)c23)c1)Nc1cccc(C(=O)Nc2ccc(S(=O)(=O)O)c3cc(S(=O)(=O)O)cc(S(=O)(=O)O)c23)c1,inactive
6,Cc1ccc(O)c(-n2nc3ccccc3n2)c1,inactive
7,O=C(O)CC1CCCc2ccccc2C1O (stereo not given),inactive
8,O=C(Nc1ccccc1)c1cc([N+](=O)[O-])ccc1Cl,inactive
9,CC(=O)N[C@H](C(=O)O)C(C)(C)SN=O,inactive
10,NC(=O)C1=CN(C2OC(COP(=O)(O)OP(=O)(O)OC[C@H]3O[C@@H](n4cnc5c(N)ncnc54)[C@H](OP(=O)(O)O)C3O)C(O)C2O)C=CC1 (stereo not given in full),inactive
11,NC(=O)C(c1ccccc1)(c1ccccc1)[C@@H]1CCN(CCc2ccc3c(c2)CCO3)C1,inactive
12,OCC1O[C@H]([S-])C(O)[C@@H](O)[C@@H]1O.[Au+] (stereo not given in full),inactive
13,CN(C)CCC(c1ccc(Cl)cc1)c1ccccn1 (stereo not given),inactive
14,Nc1nc2c(ncn2[C@@H]2O[C@H](CO)[C@@H](O)[C@@H]2O)c(=O)[nH]1,inactive
15,CS(=O)(=O)c1ccc(-n2nc(C(F)(F)F)cc2-c2ccc(F)cc2)cc1,inactive
16,Clc1ccccc1-c1nc(-c2ccncc2)no1,inactive
17,C#CC1(O)CC[C@H]2[C@@H]3CCC4=CCCC[C@@H]4[C@H]3CC[C@@]21C (stereo not given in full),inactive
18,COc1ccc(-c2cc(=O)c3c(O)c(OC)c(OC)cc3o2)cc1O,inactive
19,C=C[C@H]1CN2CC[C@@H]1C[C@@H]2[C@@H](O)c1ccnc2ccc(OC)cc12,inactive
20,O=C(Nc1ccc2[nH]ncc2c1)C1CCC1,inactive

row,SMILES,Potency
1,Nc1nc(OCC2CCCCC2)c2[nH]cnc2n1,inactive
2,Cc1cn([C@H]2CC(N=[N+]=[N-])[C@@H](CO)O2)c(=O)[nH]c1=O (stereo not given in full),inactive
3,Cn1c(=O)c(-c2c(Cl)cccc2Cl)cc2cnc(Nc3ccc(N4CCOCC4)cc3)nc21,inactive
4,Nc1ncnc2c1ncn2[C@@H]1O[C@H](CO)C(O)[C@H]1O (stereo not given in full),inactive
5,CN1CCc2cc(NC(=O)Nc3cccnc3)ccc21,inactive
6,CC(C)c1cccc(C(C)C)c1N1C(=O)c2ccc(O)cc2C1=O,inactive
7,Cc1c(N)c(=O)n(-c2ccccc2)n1C,inactive
8,O=C(Nc1ccc2c(c1)CCN(Cc1ncn[nH]1)C2)c1ccccc1-c1ccc(C(F)(F)F)cc1,inactive
9,COc1cccc(C(=O)NCCN2CCN(c3ccc(Cl)cc3)CC2)c1,inactive
10,CCCCCCCC/C=C\CCCCCCCC(=O)NCCO,inactive
11,CCCCN(CC)c1nc(C)nc2c1c(C)cn2-c1c(C)cc(C)cc1C,inactive
12,COc1cc2c(CCNC(C)=O)c[nH]c2cc1Cl,inactive
13,COc1cccc(OC)c1OCCNCC1COc2ccccc2O1 (stereo not given),inactive
14,O=C(c1ccc(Cl)cc1)N1CCN(c2ccc([N+](=O)[O-])c3ncccc23)CC1,inactive
15,Fc1cccc(/C=N/N=C/c2cccc(F)c2)c1,inactive
16,COc1ccccc1CNCCCCCCNCCCCCCCCNCCCCCCNCc1ccccc1OC,inactive
17,Oc1ccccc1O,inactive
18,CCNC(=O)[C@H]1O[C@@H](n2cnc3c(N)nc(NCCc4ccc(CCC(=O)O)cc4)nc32)[C@H](O)C1O (stereo not given in full),inactive
19,O=S(=O)(c1cccc2c(I)cccc12)N1CCCNCC1,inactive
20,Brc1cc2c(cc1[C@H]1Nc3ccccc3[C@H]3C=CC[C@H]31)OCO2,inactive
